In the supplement of paper PMC6522484:
± gives the standard deviation of the averaged measurements.

What was measured:
[1] = test system: DLD1; test: cell viability (CellTiter-Glo) relative to plate median (fraction of plate median); higher = more viable cells; conditions: 5 µM; treatment time 24 h; reporter: 7TFP
Procedure, shortened: (§1)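 Colorectal cancer cell lines stably transduced with lentiviral TCF/Wnt firefly luciferase reporters (7TFP or TCF4/Wnt) were seeded in 384-well plates. 24 h later they received library compounds at a final 5 µM for 24 h. Parallel plates were read for firefly luciferase or CellTiterGlo luminescence on a Tecan F500 reader. Each well's signal was normalised to the plate median (webcellHTS2, additive, no log transformation), and the mean of two independent replicates is reported.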

[2] = test system: HCT116; test: as above; conditions: 5 µM; treatment time 24 h; reporter: TCF4/Wnt
Procedure, shortened: as §1

[3] = test system: SW480; test: as above; conditions: 5 µM; treatment time 24 h; reporter: 7TFP
Procedure, shortened: as §1

[4] = test system: DLD1; test: TCF/Wnt firefly luciferase reporter signal relative to plate median (fraction of plate median); higher = higher Wnt reporter signal; conditions: 5 µM; treatment time 24 h; reporter: 7TFP
Procedure, shortened: as §1

[5] = test system: SW480; test: as above; conditions: 5 µM; treatment time 24 h; reporter: 7TFP
Procedure, shortened: as §1

O[C@@H]1C[C@H]2CCC[C@@H](C1)N2Cc1ccccc1
cell viability [1]: 0.9315 ± 0.0035
cell viability [2]: 0.996 ± 0.048
cell viability [3]: 0.949 ± 0.037
TCF/Wnt firefly luciferase reporter signal [4]: 1.1 ± 0.042
TCF/Wnt firefly luciferase reporter signal [5]: 0.893 ± 0.013

O=C(NC(=O)c1c(F)cccc1F)Nc1ccc(Cl)cc1
cell viability [1]: 1.01 ± 0.021
cell viability [2]: 0.939 ± 0.07
cell viability [3]: 1.01 ± 0.016
TCF/Wnt firefly luciferase reporter signal [4]: 0.914 ± 0.18
TCF/Wnt firefly luciferase reporter signal [5]: 0.876 ± 0.044

COC1C(O)C(O[C@H]2CC[C@]3(C=O)C4C(CC[C@]3(O)C2)[C@@]2(O)CC[C@H](C3=CC(=O)OC3)[C@@]2(C)C[C@H]4OC(C)=O)OC(C)C1OC(C)=O (stereo not given in full)
cell viability [1]: 0.929 ± 0.11
cell viability [2]: 1.03 ± 0.083
cell viability [3]: 0.941 ± 0.044
TCF/Wnt firefly luciferase reporter signal [4]: 0.828 ± 0.042
TCF/Wnt firefly luciferase reporter signal [5]: 0.83 ± 0.069

O=C1C=CC(=O)c2ccccc21
cell viability [1]: 0.9965 ± 0.005
cell viability [2]: 1.05 ± 0.042
cell viability [3]: 0.989 ± 0.12
TCF/Wnt firefly luciferase reporter signal [4]: 1.13 ± 0.057
TCF/Wnt firefly luciferase reporter signal [5]: 0.963 ± 0.047

CC(C)Nc1nc(Cl)nc(NC(C)C)n1
cell viability [1]: 1.02 ± 0.049
cell viability [2]: 0.952 ± 0.0014
cell viability [3]: 0.949 ± 0.025
TCF/Wnt firefly luciferase reporter signal [4]: 0.973 ± 0.038
TCF/Wnt firefly luciferase reporter signal [5]: 0.944 ± 0.018

O=c1[nH]c2ccccc2n1C1CCN(CCCC(c2ccc(F)cc2)c2ccc(F)cc2)CC1
cell viability [1]: 0.95 ± 0.013
cell viability [2]: 0.922 ± 0.065
cell viability [3]: 1.01 ± 0.019
TCF/Wnt firefly luciferase reporter signal [4]: 1.02 ± 0.014
TCF/Wnt firefly luciferase reporter signal [5]: 0.88 ± 0.12

CNc1ccc(C(=O)CC(O)CCC(C)C2OC(=O)CC(O)CC(=O)CC(O)CC(O)CC(O)CC(O)CC3(O)CC(O)C(C(=O)OC)C(CC(O[C@@H]4O[C@H](C)[C@@H](O)[C@H](N)[C@@H]4O)/C=C/C=C/C=C/C=C/C=C/C=C/C=C/C2C)O3)cc1.COC(=O)C1C(O)CC2(O)CC(O)CC(O)CC(O)CC(O)CC(=O)CC(O)CC(=O)OC(C(C)CCC(O)CC(=O)c3ccc(N)cc3)C(C)/C=C/C=C/C=C/C=C/C=C/C=C/C=C/C(O[C@@H]3O[C@H](C)[C@@H](O)[C@H](N)[C@@H]3O)CC1O2 (stereo not given in full)
cell viability [1]: 0.932 ± 0.096
cell viability [2]: 0.959 ± 0.011
cell viability [3]: 0.962 ± 0.0085
TCF/Wnt firefly luciferase reporter signal [4]: 0.85 ± 0.088
TCF/Wnt firefly luciferase reporter signal [5]: 0.908 ± 0.023

C=CC[C@]1(O)CC[C@H]2[C@@H]3CCC4=CC(=O)CCC4=C3C=C[C@@]21C
cell viability [1]: 1.11 ± 0.16
cell viability [2]: 0.961 ± 0.052
cell viability [3]: 0.963 ± 0.081
TCF/Wnt firefly luciferase reporter signal [4]: 0.945 ± 0.078
TCF/Wnt firefly luciferase reporter signal [5]: 0.9875 ± 0.00071

CCCCC[C@H](O)c1c(O)cc2c(c1O)C(=O)c1c(O)cc(O)cc1C2=O [Averantin]
cell viability [1]: 1.02 ± 0.035
cell viability [2]: 1.075 ± 0.0071
cell viability [3]: 0.9935 ± 0.00071
TCF/Wnt firefly luciferase reporter signal [4]: 1 ± 0.11
TCF/Wnt firefly luciferase reporter signal [5]: 0.939 ± 0.14

CNC1CC(N)C(O)C(OC2OC(CO)C(O)C3OC4(OC(C(N)CO)C(O)C(O)C4O)OC23)C1O (stereo not given)
cell viability [1]: 0.983 ± 0.039
cell viability [2]: 0.98 ± 0.029
cell viability [3]: 0.985 ± 0.017
TCF/Wnt firefly luciferase reporter signal [4]: 0.979 ± 0.073
TCF/Wnt firefly luciferase reporter signal [5]: 0.988 ± 0.011

CC(C)=CCC[C@@H](C(=O)O)[C@H]1CC[C@@]2(C)C3=C(CC[C@]12C)[C@@]1(C)CC[C@H](O)C(C)(C)[C@@H]1CC3 [Trametenolic acid]
cell viability [1]: 0.995 ± 0.022
cell viability [2]: 1.07 ± 0.071
cell viability [3]: 1.02 ± 0.028
TCF/Wnt firefly luciferase reporter signal [4]: 1.08 ± 0.085
TCF/Wnt firefly luciferase reporter signal [5]: 1.12 ± 0.13

CC(=O)O[C@@H]1[C@H]2CC[C@H]3[C@@](C)(O)[C@@H]4C[C@H](O)C(C)(C)[C@@]4(O)[C@H](O)C[C@@]13C[C@@]2(C)O
cell viability [1]: 1.04 ± 0.014
cell viability [2]: 1.105 ± 0.0071
cell viability [3]: 1.09 ± 0.064
TCF/Wnt firefly luciferase reporter signal [4]: 1.04 ± 0.014
TCF/Wnt firefly luciferase reporter signal [5]: 0.984 ± 0.19

NC(=O)c1ccc(N)nc1
cell viability [1]: 1.1 ± 0.13
cell viability [2]: 1.1
cell viability [3]: 1.01 ± 0.16
TCF/Wnt firefly luciferase reporter signal [4]: 1.01 ± 0.067
TCF/Wnt firefly luciferase reporter signal [5]: 0.91 ± 0.037

C=C[C@@H]1C2=CCOC(=O)C2=CO[C@H]1O[C@@H]1O[C@H](CO)[C@@H](O)[C@H](O)[C@H]1O
cell viability [1]: 0.971 ± 0.098
cell viability [2]: 0.9495 ± 0.0078
cell viability [3]: 1.03
TCF/Wnt firefly luciferase reporter signal [4]: 0.923 ± 0.12
TCF/Wnt firefly luciferase reporter signal [5]: 0.926 ± 0.034

O=[N+]([O-])c1ccc(O)c([N+](=O)[O-])c1
cell viability [1]: 0.981 ± 0.042
cell viability [2]: 0.953 ± 0.034
cell viability [3]: 0.905 ± 0.098
TCF/Wnt firefly luciferase reporter signal [4]: 0.966 ± 0.13
TCF/Wnt firefly luciferase reporter signal [5]: 1.03 ± 0.035

C=C(C)[C@H]1CN[C@H](C(=O)O)[C@H]1CC(=O)O
cell viability [1]: 0.986 ± 0.035
cell viability [2]: 1.01 ± 0.099
cell viability [3]: 0.97 ± 0.0042
TCF/Wnt firefly luciferase reporter signal [4]: 0.923 ± 0.11
TCF/Wnt firefly luciferase reporter signal [5]: 0.947 ± 0.047

Cc1cccc(C)c1NC1=NCCCS1
cell viability [1]: 1.04 ± 0.073
cell viability [2]: 1.01 ± 0.036
cell viability [3]: 0.992 ± 0.012
TCF/Wnt firefly luciferase reporter signal [4]: 1.07 ± 0.05
TCF/Wnt firefly luciferase reporter signal [5]: 1.02 ± 0.083

NC(N)=NOCC[C@H](N)C(=O)O
cell viability [1]: 1.08 ± 0.092
cell viability [2]: 1.03 ± 0.035
cell viability [3]: 1.03 ± 0.035
TCF/Wnt firefly luciferase reporter signal [4]: 1.05 ± 0.042
TCF/Wnt firefly luciferase reporter signal [5]: 0.991 ± 0.013

CC[C@@H](C)C(=O)O[C@H]1[C@H](O)[C@H]2[C@@H](CN3C[C@@H](C)CC[C@H]3[C@@]2(C)O)[C@@H]2C[C@]34O[C@]5(O)[C@@H](OC(=O)[C@](C)(O)[C@@H](C)O)CC[C@@]3(C)[C@@H]5[C@@H](OC(C)=O)[C@@H](OC(C)=O)[C@H]4[C@@]21O (stereo in doubt)
cell viability [1]: 1.03 ± 0.035
cell viability [2]: 1.17 ± 0.085
cell viability [3]: 1.08 ± 0.028
TCF/Wnt firefly luciferase reporter signal [4]: 1.18 ± 0.092
TCF/Wnt firefly luciferase reporter signal [5]: 1.08 ± 0.071

CC(=O)OC1CCC23C(=O)OC45CCC(C6=CC(=O)OC6)C4(C)CCC2C5CCC3(O)C1 (stereo not given)
cell viability [1]: 0.688 ± 0.011
cell viability [2]: 0.397 ± 0.066
cell viability [3]: 0.7175 ± 0.0021
TCF/Wnt firefly luciferase reporter signal [4]: 0.202 ± 0.05
TCF/Wnt firefly luciferase reporter signal [5]: 0.389 ± 0.011

C[C@@H]1O[C@@H](O[C@H]2C[C@@H](O)[C@]3(CO)[C@H]4[C@H](O)C[C@]5(C)[C@@H](C6=CC(=O)OC6)CC[C@]5(O)[C@@H]4CC[C@]3(O)C2)[C@H](O)[C@H](O)[C@H]1O
cell viability [1]: 0.99 ± 0.085
cell viability [2]: 0.401 ± 0.29
cell viability [3]: 1.02 ± 0.14
TCF/Wnt firefly luciferase reporter signal [4]: 0.128 ± 0.13
TCF/Wnt firefly luciferase reporter signal [5]: 0.146 ± 0.12

CN[C@@H](C)[C@@H](O)c1ccccc1
cell viability [1]: 0.9265 ± 0.0021
cell viability [2]: 1.02 ± 0.035
cell viability [3]: 0.978 ± 0.06
TCF/Wnt firefly luciferase reporter signal [4]: 0.993 ± 0.067
TCF/Wnt firefly luciferase reporter signal [5]: 1.03 ± 0.064

CN1[C@@H]2CC[C@H]1C[C@@H](OC(c1ccccc1)c1ccccc1N)C2 (stereo not given in full)
cell viability [1]: 0.982 ± 0.096
cell viability [2]: 0.954 ± 0.0085
cell viability [3]: 1.03 ± 0.028
TCF/Wnt firefly luciferase reporter signal [4]: 0.999 ± 0.16
TCF/Wnt firefly luciferase reporter signal [5]: 0.8705 ± 0.0035

C[C@]12CC[C@H](Cl)C[C@@H]1CC[C@@H]1[C@@H]2CC[C@]2(C)C(=O)CC[C@@H]12 [3beta-CHLOROANDROSTANONE]
cell viability [1]: 1.08 ± 0.05
cell viability [2]: 0.981 ± 0.041
cell viability [3]: 1.06 ± 0.071
TCF/Wnt firefly luciferase reporter signal [4]: 1.07 ± 0.13
TCF/Wnt firefly luciferase reporter signal [5]: 1.115 ± 0.0071

Cc1ccc(C[N+](C)(C)C)o1
cell viability [1]: 1 ± 0.026
cell viability [2]: 1.025 ± 0.0071
cell viability [3]: 1.02 ± 0.014
TCF/Wnt firefly luciferase reporter signal [4]: 0.864 ± 0.012
TCF/Wnt firefly luciferase reporter signal [5]: 0.903 ± 0.027

COc1cc(OC)c(OC)cc1C=O
cell viability [1]: 0.981 ± 0.13
cell viability [2]: 1.01 ± 0.035
cell viability [3]: 0.988 ± 0.06
TCF/Wnt firefly luciferase reporter signal [4]: 0.925 ± 0.0042
TCF/Wnt firefly luciferase reporter signal [5]: 0.963 ± 0.04

CC(=O)[C@H]1CC[C@H]2[C@@H]3CC[C@H]4C[C@H](O)CC[C@]4(C)[C@H]3CC[C@]12C
cell viability [1]: 0.966 ± 0.049
cell viability [2]: 0.97 ± 0.0057
cell viability [3]: 0.99 ± 0.014
TCF/Wnt firefly luciferase reporter signal [4]: 0.902 ± 0.047
TCF/Wnt firefly luciferase reporter signal [5]: 0.912 ± 0.059

CC(=O)O[C@H]1CC[C@@]2(C)C(=CC[C@@H]3[C@@H]2CC[C@]2(C)C(=O)CC[C@@H]32)C1
cell viability [1]: 1.02 ± 0.075
cell viability [2]: 1.03 ± 0.083
cell viability [3]: 0.983 ± 0.025
TCF/Wnt firefly luciferase reporter signal [4]: 0.944 ± 0.028
TCF/Wnt firefly luciferase reporter signal [5]: 1.08 ± 0.092

CC1=C(O)C(=O)C=C2C1=CC=C1[C@@]2(C)CC[C@@]2(C)[C@@H]3C[C@](C)(C(=O)O)CC[C@]3(C)CC[C@]12C
cell viability [1]: 0.801 ± 0.11
cell viability [2]: 0.837 ± 0.065
cell viability [3]: 1 ± 0.012
TCF/Wnt firefly luciferase reporter signal [4]: 0.863 ± 0.083
TCF/Wnt firefly luciferase reporter signal [5]: 0.787 ± 0.12
